KCNQ2 block: KCNQ2 (rat) channel inhibition; O88943; CHO-K1 KCNQ2, FluxOR thallium flux, 20 min; stronger effect = lower value; B-score at 10 µM; hit rate 1.1% among 310,000;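 active means fluorescence ratio B-score at most minus 3 library SDs, with starting brightness B-score within 2 library SDs, cut at about -5.5 in these data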
KCNQ2 enhance: potentiators of rat KCNQ2 potassium channel; O88943; CHO-K1 KCNQ2, FluxOR thallium flux fluorescence; stronger effect = higher value; B-score at 10 µM; hit rate 0.54% among 310,000; AID 2239;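 active means fluorescence ratio B-score at least 3 SD of library B-scores, with initial fluorescence B-score within 3 of them, cut at about 5.3 in these data; same plate scores as AID 2156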;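 further: B-score of peak minus minimum over baseline fluorescence ratio after K+ and Tl+ stimulus; positive B-score means potentiation of KCNQ2 with more thallium influx and brighter signal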
KCNQ2 block conf: rat KCNQ2 channel inhibition, confirmatory screen. activity change, negative = inhibition, % at 10 µM. hit rate 57% among 1,000. shares compounds with KCNQ2 block. AID 493025. KCNQ2-expressing cells, thallium flux; stronger effect = lower value
KCNQ1 spec: KCNQ2 inhibitor that also affects human KCNQ1 channel; shares compounds with KCNQ2 block; KCNQ1-expressing cells, FluxOR thallium flux fluorescence; stronger effect = lower value; activity change, negative = inhibition, % at 10 µM; hit rate 15% among 1,000; AID 493026;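 active means activity change at least 3 SD of negative controls below their mean in both duplicate wells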;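 further: CHO cells stably transfected with KCNQ1 and depolarized by potassium stimulus; peak minus minimum fluorescence over baseline after thallium addition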
Target sequence (P51787 whole entry, looked up): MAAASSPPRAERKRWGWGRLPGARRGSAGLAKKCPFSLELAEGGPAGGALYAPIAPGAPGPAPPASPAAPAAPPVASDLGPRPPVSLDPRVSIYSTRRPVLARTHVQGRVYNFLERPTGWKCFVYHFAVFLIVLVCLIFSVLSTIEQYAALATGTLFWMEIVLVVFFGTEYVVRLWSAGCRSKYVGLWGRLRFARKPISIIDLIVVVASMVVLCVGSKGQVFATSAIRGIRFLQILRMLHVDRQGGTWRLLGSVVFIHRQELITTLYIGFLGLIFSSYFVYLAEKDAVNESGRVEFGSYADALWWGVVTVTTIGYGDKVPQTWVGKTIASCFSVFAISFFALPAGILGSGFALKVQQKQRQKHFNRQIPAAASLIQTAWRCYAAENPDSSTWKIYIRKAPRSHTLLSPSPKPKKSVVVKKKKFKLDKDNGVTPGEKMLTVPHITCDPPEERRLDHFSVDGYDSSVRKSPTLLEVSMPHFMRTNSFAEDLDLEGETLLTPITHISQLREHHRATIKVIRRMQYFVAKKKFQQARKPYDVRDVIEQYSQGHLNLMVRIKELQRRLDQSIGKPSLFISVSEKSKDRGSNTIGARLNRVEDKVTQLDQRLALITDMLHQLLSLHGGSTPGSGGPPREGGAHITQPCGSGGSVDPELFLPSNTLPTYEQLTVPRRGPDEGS
CHO Tl ctr: KCNQ2 inhibitor counter-screen hit in parental CHO cells | shares compounds with KCNQ2 block | thallium flux counter-screen; stronger effect = lower value | activity change, % at 10 µM | hit rate 14% among 1,000 | AID 493029
KCNQ2 inh confirm: confirmation of rat KCNQ2 potassium channel inhibitors. calls only at 10 µM. KCNQ2-expressing cells, automated patch clamp current. shares compounds with KCNQ2 block. AID 588531. hit rate 49% among 550
Of the large screens only hits and unclear results are named; the others gave an inactive call (follow-up assays come after a bar, where shown). Only some compounds are listed: those with a hit (about 1.6% of all), similar ones and a draw of the others. Unless noted, how the calls were made is not given here.

Cc1ccc(S(=O)(=O)N2CCC(C(=O)NNC(=O)c3ccncc3)CC2)cc1	none
Cc1oc(-c2cccc(Cl)c2)nc1CN1CCC(C(=O)NC2CC2)CC1	none
Cc1onc(-c2c(Cl)cccc2Cl)c1C(=O)N(C)Cc1ccccc1	none (no result: KCNQ2 enhance)
COc1ccc(/C=C/C(=O)c2ccc(O)cc2)cc1COc1ccc(F)cc1	none (no result: KCNQ2 enhance)
COc1ccc(Br)cc1/C(C)=N/NC1=NCCN1	none
CCn1c(SC(C)C(=O)NC2CCCc3ccccc32)nnc1-c1cccs1 (configuration not stated)	KCNQ2 block -8.4 | KCNQ2 block conf inactive | KCNQ1 spec inactive | CHO Tl ctr inactive
Cc1ccc(S(=O)(=O)n2nc(-c3ccc(Cl)cc3)nc2NCc2ccco2)cc1	KCNQ2 block -9.3 | KCNQ2 block conf inactive | KCNQ1 spec inactive | CHO Tl ctr inactive
CC(C)=CCc1c(O)cc2oc3c(CC=C(C)C)c(O)c(O)c(CC=C(C)C)c3c(=O)c2c1O	KCNQ2 block -12 | KCNQ2 block conf -48% | KCNQ1 spec -42% | CHO Tl ctr -28% | KCNQ2 inh confirm inactive
Cc1ccccc1NC(=O)c1c2c(nc3ccccc13)CCC2	KCNQ2 block -6.9 | KCNQ2 block conf inactive | KCNQ1 spec inactive | CHO Tl ctr inactive
CCC(C)(C)NC(=O)CN(Cc1ccccc1)C(=O)CCC(=O)Nc1nccs1	none (no result: KCNQ2 enhance)
COc1cc2c(cc1OC)CN(CCC(=O)c1ccc(Br)cc1)CC2	KCNQ2 block -9.58 | KCNQ2 block conf -45.0% | KCNQ1 spec -43.0% | CHO Tl ctr -35.5% | KCNQ2 inh confirm inactive
CC1CCCN(C(=O)CSc2nnc(-c3ccncc3)n2C)C1 (configuration not stated)	none
O=C(CSCc1ccccc1)N1CCN(c2ccccc2)CC1	none (no result: KCNQ2 enhance)
O=C(COc1ncnc2sccc12)N1CCN(C(=O)c2ccco2)CC1	none (no result: KCNQ2 enhance)
COc1cc(/C=N/N=C(N)N)ccc1OCc1ccc(Cl)cc1	KCNQ2 block -9.4 | KCNQ2 block conf inactive | KCNQ1 spec inactive | CHO Tl ctr inactive
CCCc1c(C(=O)NNc2cc(C(F)(F)F)ccc2Cl)cnn1-c1ccccc1	none (no result: KCNQ2 enhance)
O=C(CCN1CCN(c2ccccc2)CC1)c1ccc(Br)cc1	KCNQ2 block -8.2 | KCNQ2 block conf -22% | KCNQ1 spec inactive | CHO Tl ctr inactive | KCNQ2 inh confirm inactive
COc1ccc2sc(NC(=O)c3ccco3)nc2c1	none
CN(C)C(=O)CN1C(=O)NC(c2ccccc2)(c2ccccc2)C1=O	none (no result: KCNQ2 enhance)
Cc1ccc(Cl)cc1N1CCN(C(=O)CCCn2c(=O)c3cccn3c3cccnc32)CC1	none (no result: KCNQ2 enhance)
COC(=O)C(Cc1ccccc1)NCC(=O)Nc1cccc(Cl)c1C (configuration not stated)	KCNQ2 block -8.17 | KCNQ2 block conf -36.0% | KCNQ1 spec inactive | CHO Tl ctr inactive | KCNQ2 inh confirm active
COc1ccc(NC(=O)N/C=C/c2ccco2)cc1	none
COC(=O)C1=C(CS(=O)(=O)c2cc(Cl)ccc2OC)NC(=O)NC1c1ccc(O)c(OC)c1 (configuration not stated)	none (no result: KCNQ2 enhance)
O=C(COc1ccc2c(-c3ccccc3)cc(=O)oc2c1)N[C@H](Cc1c[nH]c2ccccc12)C(=O)O	none (no result: KCNQ2 enhance)
CCOC(=O)C(C)Sc1nc(C2CC2)cc(C(F)(F)F)c1C#N (configuration not stated)	KCNQ2 block -6.87 | KCNQ2 block conf inactive | KCNQ1 spec inactive | CHO Tl ctr inactive
CC(=O)C(Cc1ccccc1)NC(=O)CN(C)Cc1ccccc1Cl (configuration not stated)	KCNQ2 block -8.5 | KCNQ2 block conf inactive | KCNQ1 spec inactive | CHO Tl ctr inactive
Cc1cccc(OCC(=O)NNC(=O)C2CCN(c3ncnc4sc(C)c(C)c34)CC2)c1	none (no result: KCNQ2 enhance)
CCOc1ccc2nc(-c3cc(NC(C)=O)ccc3O)sc2c1	none (no result: KCNQ2 enhance)
COc1cccc(C(C[N+](=O)[O-])c2c(C)[nH]n(-c3ccccc3)c2=O)c1 (configuration not stated)	KCNQ2 block -12 | KCNQ2 block conf inactive | KCNQ1 spec inactive | CHO Tl ctr inactive
COc1ccc(N2CCN(C(=S)Nc3ccccc3OC)CC2)cc1	none (no result: KCNQ2 enhance)
CCc1ccc(C(C)NC(=O)/C(C#N)=C\c2cn[nH]c2-c2ccccc2)cc1 (configuration not stated)	KCNQ2 block -9.1 | KCNQ2 block conf inactive | KCNQ1 spec inactive | CHO Tl ctr inactive
O=C(O)CCC(=O)NNC(=O)CCC1CCCCC1	none
CC(NC(=O)c1ccccc1F)c1nnc(SCC(=O)NC2CCCC2)n1C (configuration not stated)	none
C=CCn1nnnc1-c1cc(Cl)cc(Cl)c1	none (no result: KCNQ2 enhance)
CC1=C(C(=O)Nc2ccccc2C(=O)NCCCOC(C)C)SCCO1	none
COc1ccccc1CNC(=S)NCCc1ccccc1	none (no result: KCNQ2 enhance)
CC(C)(C)c1ccc(-c2nnc(N)o2)cc1	none (no result: KCNQ2 enhance)
O=[N+]([O-])c1cc(Cl)ccc1N1CCCC1	none
Cc1cc(C)cc(NC(=O)Nc2ccc3c(c2)N(C)C(=O)CS3)c1	none
O=C(CCN1CCCC1Cc1ccccc1)c1ccc2c(c1)OCCO2 (configuration not stated)	KCNQ2 block -7.9 | KCNQ2 block conf -35% | KCNQ1 spec -30% | CHO Tl ctr -24% | KCNQ2 inh confirm active
CC(=O)Nc1cccc(NC(=O)CCN2C(=O)c3ccccc3S2(=O)=O)c1	none
N/C(Cc1ccc(Cl)cc1Cl)=N\OC(=O)c1ccccc1	none
C=CCNC(=O)CN(Cc1ccccc1)S(=O)(=O)c1ccccc1	none
CC(=O)c1ccc(NC(=O)CCOc2cc(C)ccc2C)cc1	none
O=C(NCc1ccco1)C1CC(O)CN1C(=O)Nc1ccccc1 (configuration not stated)	none (no result: KCNQ2 enhance)
Cc1nc2ccccc2c(=O)n1NC(=O)c1ccc(Cl)c(Cl)c1	none
Cc1cc(C)c(S(=O)(=O)N2CCCC(C(=O)NC3CCCC3)C2)c(C)c1 (configuration not stated)	none
CCCCC(=O)NC(=S)Nc1c(C)cc(Br)cc1C	none (no result: KCNQ2 enhance)
O=C(Nc1cccc2ccccc12)c1nn(C23CC4CC(CC(C4)C2)C3)cc1[N+](=O)[O-]	KCNQ2 block -9.1 | KCNQ2 block conf -29% | KCNQ1 spec inactive | CHO Tl ctr inactive | KCNQ2 inh confirm active
Cc1ccc(Sc2c(C#N)c(-c3ccccc3)nn2C)cc1	KCNQ2 block -8.5 | KCNQ2 block conf inactive | KCNQ1 spec inactive | CHO Tl ctr inactive
Cc1noc(NS(=O)(=O)c2ccc(NC(=O)C(CC(C)C)N3C(=O)c4ccccc4C3=O)cc2)c1C (configuration not stated)	none (no result: KCNQ2 enhance)
CC1CCc2ccccc2N1C(=N)N(C)C (configuration not stated)	none
CCCCC(=O)Oc1c(S(=O)(=O)c2ccccc2)c(C)nn1C(C)(C)C	none (no result: KCNQ2 enhance)
COCCN1CCN(Cc2nc(Cc3ccc(OC)c(OC)c3)no2)CC1	none
O=C(c1cccc(COc2ccc(Cl)cc2Cl)c1)N1CCN(c2ccccn2)CC1	none (no result: KCNQ2 enhance)
